Records with an inconclusive call do not appear. Calls of active or inactive are those of the source. Unless noted, calls follow the shape of the dose curve; as a rule, active = well fitted curve in the direction sought with a large enough effect in the repeat runs; inconclusive = weak or mixed curves; inactive = no such curve, though single readings can be large; an effect the other way counts as inactive or inconclusive.

The record followed here is PubChem BioAssay (Tox21).

The nature of assay [1]: qHTS assay to identify small molecule antagonists of the glucocorticoid receptor (GR) signaling pathway - cell viability counter screen (AID 720693; also: nearly all actives have a fitted effect of over 55% in size). (In general: Quantitative high-throughput screening tests each substance at several concentrations.)
Assay [2] in a line: qHTS assay for identifying genotoxic compounds that show differential cytotoxicity against isogenic chicken DT40 cell lines with known DNA damage response pathways - wild type cell line (AID 743012). Also: nearly all actives have a fitted effect of over 60% in size. The essentials:
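Cytotoxicity in repair-proficient parental chicken DT40 cells serves as the comparator for Rad54/Ku70- and Rev3-deficient lines. Cells were exposed to compounds for 40 h at 37 C/5% CO2, and ATP-based luminescence (CellTiter-Glo) measured viability.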

The nature of assay [3]: qHTS assay for identifying genotoxic compounds that show differential cytotoxicity against isogenic chicken DT40 cell lines with known DNA damage response pathways - Rad54/Ku70 mutant cell line (AID 743015). Also: nearly all actives have a fitted effect of over 60% in size. Also: potency is read from the fitted curve at half-maximal effect.
Assay [4] can be described thus: qHTS assay to identify small molecule antagonists of the androgen receptor (AR) signaling pathway - cell viability counter screen (AID 743033; also: nearly all actives have a fitted effect of over 45% in size).
Assay [5] can be described thus: qHTS assay to identify small molecule antagonists of the androgen receptor (AR) signaling pathway using the MDA cell line - cell viability counter screen (AID 743041; also: nearly all actives have a fitted effect of over 45% in size). The method in brief: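 Using the breast carcinoma line MDA-kb2 AR-luc, test chemicals were co-incubated with R1881 for 16 h; CellTiter-Fluor reagent, added at 15.5 h, provided a fluorescence measure of live cells.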

The nature of assay [6]: qHTS assay to identify small molecule antagonists of the thyroid receptor (TR) signaling pathway - cell viability counter screen (AID 743064). Also: nearly all actives have a fitted effect of over 50% in size. The essentials:
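Viability of T3-stimulated (1 nM final) GH3.TRE-Luc cells is measured by CellTiter-Fluor fluorescence after 23.5 h compound exposure at 37 °C plus 30 min reagent incubation.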

Assay [7] can be described thus: qHTS assay to identify small molecule antagonists of the thyroid receptor (TR) signaling pathway (AID 743065). Also: series mostly up to about 70 µM; nearly all actives have a fitted effect of over 55% in size. The method in brief: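 Antagonism measured as loss of luciferase signal in GH3 cells stably carrying a TRE-luciferase reporter, co-treated with compound and T3 (1 nM final) for 23.5 h at 37 C. Viability was read in the same well by CellTiter-Fluor.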
In assay [8] the test system is thyroid hormone receptor (rat, GH3 cells). As to the kind of experiment: qHTS assay to identify small molecule agonists of the thyroid receptor (TR) signaling pathway (AID 743066; calls by dose curve).
A short description of assay [9]: qHTS assay to identify small molecule antagonists of the estrogen receptor alpha (ER-alpha) signaling pathway using the BG1 cell line - cell viability counter screen (AID 743081).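 Also: compound given together with 17beta-estradiol as the ER stimulus; series mostly up to about 70 µM; nearly all actives have a fitted effect of over 45% in size.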
The next assay has as its target Aromatase (Homo sapiens) (UniProt P11511). As to the kind of experiment: qHTS assay to identify aromatase inhibitors (AID 743083). Also: series mostly up to about 70 µM; nearly all actives have a fitted effect of over 55% in size.
A short description of assay [10]: qHTS assay to identify aromatase inhibitors - cell viability counter screen (AID 743084).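 Also: cells stimulated with testosterone during compound exposure; nearly all actives have a fitted effect of over 55% in size.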
Assay [11] is described as follows: qHTS assay to identify small molecule antagonists of the estrogen receptor alpha (ER-alpha) signaling pathway - cell viability counter screen (AID 743074; calls by dose curve; also: nearly all actives have a fitted effect of over 45% in size).
Assay [12] has as its target Estrogen receptor (Homo sapiens) (UniProt P03372). As to the kind of experiment: qHTS assay to identify small molecule antagonists of the estrogen receptor alpha (ER-alpha) signaling pathway (AID 743069; active = well fitted curve in the direction sought with a large enough effect in the signal ratio in the repeat runs, not every such curve was filed as active; the % refers to the signal ratio). The method in brief: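 Fluorescence intensity from a beta-lactamase FRET substrate served as the read-out. Cells: HEK293 with stably integrated ER-alpha-UAS-bla reporter. Agonist 17beta-estradiol was co-added with compounds; incubation 18 hr at 37C, substrate 2 hr at room temperature.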

Assay [13] shares this target. As to the kind of experiment: qHTS assay to identify small molecule agonists of the estrogen receptor alpha (ER-alpha) signaling pathway (AID 743075; calls by dose curve).
Assay [14] in a line: qHTS assay to identify small molecule antagonists of the estrogen receptor alpha (ER-alpha) signaling pathway using the BG1 cell line (AID 743080; calls by dose curve;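 also: BG1 cells stimulated with 17beta-estradiol alongside compound; series mostly up to about 70 µM; nearly all actives have a fitted effect of over 25% in size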). The method in brief: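 Readout is ONE-Glo luminescence, taken 30 min at room temperature after reagent addition, preceded by a CellTiter-Fluor viability read; BG1-Luc-4E2 cells had received compound and 17beta-estradiol for 21.5 h at 37 C.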

Assay [15] in a line: qHTS assay for identifying genotoxic compounds that show differential cytotoxicity against isogenic chicken DT40 cell lines with known DNA damage response pathways - Rev3 mutant cell line (AID 743014). Also: nearly all actives have a fitted effect of over 55% in size. Also: potency is read from the fitted curve at half-maximal effect.
In assay [16] the target is Estrogen receptor (Homo sapiens) (UniProt P03372). Put plainly: qHTS assay to identify small molecule agonists of the estrogen receptor alpha (ER-alpha) signaling pathway using the BG1 cell line (AID 743079). Also: nearly all actives have a fitted effect of over 20% in size.
Sequence of Estrogen receptor (Homo sapiens) (P03372 whole entry, looked up): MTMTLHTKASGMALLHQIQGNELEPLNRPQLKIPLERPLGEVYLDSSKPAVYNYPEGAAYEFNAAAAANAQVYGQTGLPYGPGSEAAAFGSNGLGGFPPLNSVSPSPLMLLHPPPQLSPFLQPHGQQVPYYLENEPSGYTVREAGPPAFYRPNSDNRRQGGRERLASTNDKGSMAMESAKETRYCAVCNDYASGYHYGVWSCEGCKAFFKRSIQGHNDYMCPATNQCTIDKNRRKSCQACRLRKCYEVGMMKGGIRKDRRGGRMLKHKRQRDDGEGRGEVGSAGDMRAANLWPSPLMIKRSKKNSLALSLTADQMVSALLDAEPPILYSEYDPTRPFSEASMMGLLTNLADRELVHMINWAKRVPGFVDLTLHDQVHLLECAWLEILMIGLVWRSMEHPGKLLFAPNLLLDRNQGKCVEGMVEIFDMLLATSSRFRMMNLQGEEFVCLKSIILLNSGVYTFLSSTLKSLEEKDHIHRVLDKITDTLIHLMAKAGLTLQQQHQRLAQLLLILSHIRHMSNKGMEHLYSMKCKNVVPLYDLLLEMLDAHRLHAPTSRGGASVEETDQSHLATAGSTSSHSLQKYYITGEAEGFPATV
Assay [17] deals with Androgen receptor (Homo sapiens) (UniProt P10275). Put plainly: qHTS assay to identify small molecule antagonists of the androgen receptor (AR) signaling pathway (AID 743035; active = well fitted inhibition curve with a large enough effect in the signal ratio in the repeat runs, not every such curve was filed as active; the % refers to the signal ratio; also: potency is read from the fitted curve at half-maximal effect). The method in brief: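 Steps: seed AR-UAS-bla GripTite HEK293 cells, incubate 4 h at 37C; pin in test compound, then add agonist R1881; incubate 16 h at 37C; add LiveBLAzer B/G FRET substrate, 2 h at room temperature; read fluorescence.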
Sequence of Androgen receptor (Homo sapiens) (P10275 whole entry, looked up): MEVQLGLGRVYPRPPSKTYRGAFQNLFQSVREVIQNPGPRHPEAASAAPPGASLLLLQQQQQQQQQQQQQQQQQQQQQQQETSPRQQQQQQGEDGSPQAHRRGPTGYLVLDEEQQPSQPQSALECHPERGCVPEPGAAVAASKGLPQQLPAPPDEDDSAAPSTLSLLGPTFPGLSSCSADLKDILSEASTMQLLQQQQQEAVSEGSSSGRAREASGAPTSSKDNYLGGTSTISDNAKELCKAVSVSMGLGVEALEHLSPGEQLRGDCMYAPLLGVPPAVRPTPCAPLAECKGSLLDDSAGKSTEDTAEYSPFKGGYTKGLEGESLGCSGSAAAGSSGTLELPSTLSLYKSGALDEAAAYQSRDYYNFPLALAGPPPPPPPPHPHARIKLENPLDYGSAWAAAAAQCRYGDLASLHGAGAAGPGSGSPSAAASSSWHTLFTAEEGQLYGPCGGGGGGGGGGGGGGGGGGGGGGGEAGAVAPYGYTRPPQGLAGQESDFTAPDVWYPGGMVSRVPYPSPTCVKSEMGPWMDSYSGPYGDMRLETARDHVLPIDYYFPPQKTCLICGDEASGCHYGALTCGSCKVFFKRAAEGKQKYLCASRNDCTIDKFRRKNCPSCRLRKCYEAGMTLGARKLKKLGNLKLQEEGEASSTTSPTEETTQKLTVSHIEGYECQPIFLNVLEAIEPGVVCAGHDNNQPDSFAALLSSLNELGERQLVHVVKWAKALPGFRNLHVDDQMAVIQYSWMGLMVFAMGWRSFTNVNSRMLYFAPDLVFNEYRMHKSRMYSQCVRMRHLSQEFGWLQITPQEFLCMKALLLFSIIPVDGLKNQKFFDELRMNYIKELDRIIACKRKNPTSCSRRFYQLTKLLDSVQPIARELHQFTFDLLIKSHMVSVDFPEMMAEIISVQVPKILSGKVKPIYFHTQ

Assay [18] shares this target. As to the kind of experiment: qHTS assay to identify small molecule agonists of the androgen receptor (AR) signaling pathway using the MDA cell line (AID 743040; also: nearly all actives have a fitted effect of over 20% in size; also: potency is read from the fitted curve at half-maximal effect). The essentials: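 Stable MMTV-luciferase reporter in MDA-kb2 cells; note the promoter carries GR as well as AR response elements. 16 h compound treatment, 37C, 0% CO2; ONE-Glo luminescence endpoint.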
For assay [19] the target is unchanged. As to the kind of experiment: qHTS assay to identify small molecule agonists of the androgen receptor (AR) signaling pathway (AID 743036; active = well fitted activation curve with a large enough effect in the signal ratio in the repeat runs, with a control signal flat, not every such curve was filed as active; the % refers to the signal ratio). The essentials: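 Screening used 2,000 AR-bla HEK293 cells per well, treated 16 h at 37C with test compounds in DMSO alongside positive and DMSO-only controls; beta-lactamase activity was then read by LiveBLAzer B/G FRET fluorescence after 2 h at room temperature.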

Sequence of Aromatase (Homo sapiens) (P11511 whole entry, looked up): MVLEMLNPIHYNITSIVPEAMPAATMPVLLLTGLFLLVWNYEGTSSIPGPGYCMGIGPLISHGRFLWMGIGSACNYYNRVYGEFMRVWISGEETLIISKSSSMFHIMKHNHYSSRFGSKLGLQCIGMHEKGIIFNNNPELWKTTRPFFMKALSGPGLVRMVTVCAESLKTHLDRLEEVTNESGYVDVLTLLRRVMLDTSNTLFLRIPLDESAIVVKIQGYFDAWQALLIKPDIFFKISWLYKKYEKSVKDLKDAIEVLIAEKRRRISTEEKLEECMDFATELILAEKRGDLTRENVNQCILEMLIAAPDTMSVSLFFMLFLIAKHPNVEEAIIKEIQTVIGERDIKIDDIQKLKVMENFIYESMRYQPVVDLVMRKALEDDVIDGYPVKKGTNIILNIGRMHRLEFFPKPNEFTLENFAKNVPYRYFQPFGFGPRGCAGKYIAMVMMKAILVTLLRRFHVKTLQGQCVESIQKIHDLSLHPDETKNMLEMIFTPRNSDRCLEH

Turning to `CC12CCC(C(=O)C1=O)C2(C)C` (centres undefined), the molecule was classed as inactive (in assay [1]; in assay [4]; in [8]; in assay [9]; in the assay with Aromatase (Homo sapiens)). The Potency result in [2], in [3], in [5], in [6], in [7] and in assay [10] was “inactive” in each case.

For the molecule `O=C(O)CNC(=O)c1ccccc1`, the molecule was classed as inactive (in [1]; in assay [4]; in assay [8]; in assay [9]; with Aromatase (Homo sapiens)). Besides, the Potency result in [2], in assay [3], in [5], in assay [6], in assay [7] and in assay [11] was “inactive” in each case. Moreover, the Potency entry in assay [10] was “inactive”.

Consider `CC(=O)Nc1ccc(OCC(O)CNC(C)C)cc1` (centres undefined), for which the molecule was classed as inactive (in assay [1]; in assay [4]; in assay [9]; with Aromatase (Homo sapiens)). Besides, the Potency result in [2], in [3], in assay [5], in [6], in assay [11] and in assay [10] was “inactive” in each case.

Take `CCCCOCCOC(=O)CCCCCCCCC(=O)OCCOCCCC`: the result (in assay [1]; in [4]; in [8]; in assay [9]; with Aromatase (Homo sapiens)) was inactive. Moreover, the Potency result in assay [2], in [3], in assay [5], in [6], in assay [7] and in [11] was “inactive” each time. Further, in assay [10], the Potency entry was “inactive”.

With `c1coc(CNc2ncnc3nc[nH]c23)c1`, the call (in assay [1]; in [4]; in assay [8]; in assay [9]; with Aromatase (Homo sapiens)) was inactive. Moreover, in assay [3], the Potency was 54.5 µM (active). Also, the Potency entry in assay [5], in assay [6], in assay [7], in assay [12], in [11] and in [13] was “inactive” throughout. Moreover, the Potency entry in assay [14] and in assay [10] was “inactive” throughout.

On to `COc1cc(C(=O)OC(COCCC(C)C)CN2CCOCC2)cc(OC)c1OC` (centres undefined), for which the molecule was classed as inactive (in assay [1]; in assay [8]; with Aromatase (Homo sapiens)). For the same molecule, the Potency entry in assay [15], in assay [5], in [6], in assay [7], in assay [11] and in assay [13] was “inactive” throughout. Also, the Potency entry in assay [16], in assay [14] and in assay [10] was “inactive” throughout.

As to `CC(C)=CCC/C(C)=C/C#N`, the result (in assay [1]; in assay [4]; in assay [8]; in assay [9]; with Aromatase (Homo sapiens)) was inactive. In addition, the Potency entry in assay [5], in assay [6], in assay [7], in assay [12], in assay [11] and in assay [13] was “inactive” throughout. Further, the Potency result in [16] and in [10] was “inactive” throughout.

For the molecule `COc1cc2c(cc1OC)-c1cc3ccc(OC)c(OC)c3c[n+]1CC2`, the call (in assay [1]; in assay [4]; in [9]; in the assay with Aromatase (Homo sapiens)) was inactive. Further, the Potency in assay [15] is 49 µM (active). Further, the Potency result in assay [6] and in assay [11] was “inactive” in each case.

As for `C[C@@H]1C[C@H]2[C@@H]3C[C@H](F)C4=CC(=O)C(Cl)=C[C@]4(C)[C@@]3(F)[C@@H](O)C[C@]2(C)[C@@]1(O)C(=O)CO`, the molecule was called inactive (in assay [1]; in [4]; in assay [8]; in [9]; with Aromatase (Homo sapiens)). Besides, the figures for the Potency in assay [3], in [17] and in [18] were 29.8 µM (active), 3.38 µM (active) and 0.006 µM (active), respectively. Moreover, the Potency entry in [5], in assay [6], in [11], in assay [13], in assay [16] and in assay [10] was “inactive” each time.

In the case of `CCCC[N+](C)(CCCC)CCCC`, the molecule was classed as inactive (in [1]; in assay [4]; in assay [8]; in assay [9]; in the assay with Aromatase (Homo sapiens)). Moreover, the Potency result in assay [5], in [6], in assay [7], in assay [12], in [11] and in [13] was “inactive” each time. Also, the Potency entry in [16], in [14] and in assay [10] was “inactive” throughout.

`C=CC(=O)OCCCl`: the molecule was classed as inactive (in assay [1]; in [4]; in [8]; in assay [9]; with Aromatase (Homo sapiens)). The Potency result in [5], in assay [6], in [7], in assay [12], in assay [11] and in [13] was “inactive” throughout. Also, the Potency entry in assay [16] and in assay [10] was “inactive” in each case.

With `COc1cc(C)nc(-n2nc(C)cc2OC)n1`, the outcome (in [1]; in assay [4]; in assay [8]; in [9]; with Aromatase (Homo sapiens)) was inactive. Besides, the Potency result in [5], in [6], in [7], in assay [11] and in [10] was “inactive” in each case.

Turning to `O=C1c2ccccc2C(=O)c2cc(O)ccc21`, the Potency result in assay [2], in assay [5], in [6], in [7] and in assay [11] was “inactive” in each case. Also, the outcome (in assay [4]; in [8]; with Aromatase (Homo sapiens)) was inactive.

On to `CC(C)(C)c1ccc(-c2ccc(C(C)(C)C)cc2)cc1`, for which the molecule was classed as inactive (in assay [1]; in assay [19]; in assay [8]; in assay [9]; with Aromatase (Homo sapiens)). Also, the Potency result in [3], in assay [17], in [18], in assay [5], in assay [6] and in assay [7] was “inactive” throughout. Moreover, the Potency entry in assay [12], in [11], in assay [13], in assay [16] and in assay [10] was “inactive” each time.

Consider `c1ccc2sc(SN3CCOCC3)nc2c1`, for which the molecule was called inactive (in assay [1]; in [4]; in assay [8]; in [9]; with Aromatase (Homo sapiens)). Further, the Potency entry in assay [15], in assay [5], in [6], in assay [7], in assay [11] and in [10] was “inactive” in each case.

In the case of `CCCCCCCCN1CCCC1=O`, the result (in assay [1]; in assay [4]; in assay [8]; in assay [9]; with Aromatase (Homo sapiens)) was inactive. Moreover, the Potency entry in [15], in assay [5], in assay [6], in [7], in [11] and in assay [10] was “inactive” in each case.

As to `CCCCOC(=O)CCC(C)=O`, the outcome (in [1]; in assay [4]; in assay [8]; in [9]; with Aromatase (Homo sapiens)) was inactive. Besides, in [15], the Potency is 68.6 µM (active). The Potency entry in [5], in assay [6], in assay [7], in [12], in assay [11] and in assay [13] was “inactive” in each case. Further, the Potency result in [16], in assay [14] and in assay [10] was “inactive” throughout.

Consider `CCOC(=O)C1=NOC(c2ccccc2)(c2ccccc2)C1`, for which the outcome (in [1]; in [4]; in [8]; in assay [9]; with Aromatase (Homo sapiens)) was inactive. Besides, in assay [15], the Potency was 68.6 µM (active). Besides, the Potency result in assay [5], in assay [6], in assay [7], in [12], in assay [11] and in assay [13] was “inactive” throughout. Moreover, the Potency entry in assay [16], in [14] and in [10] was “inactive” in each case.

On to `CCOC(=O)COc1cc(-n2ncc(C(F)(F)F)c(C)c2=O)c(F)cc1Cl`, for which the molecule was called inactive (in assay [1]; in assay [4]; in [19]; in [8]; in assay [9]; in the assay with Aromatase (Homo sapiens)). For the same molecule, the Potency result in [15], in assay [17], in assay [18], in [5], in [6] and in [7] was “inactive” each time. The Potency entry in [12], in [11], in [13], in assay [16], in assay [14] and in assay [10] was “inactive” in each case.

As to `COc1cc(-c2ccc(=O)[nH]n2)ccc1OC(F)F`, the Potency result in [2], in [3], in assay [5], in assay [6], in assay [7] and in assay [11] was “inactive” in each case. Further, the Potency result in assay [13], in assay [14] and in assay [10] was “inactive” in each case. The molecule was called inactive (in assay [4]; in assay [8]; in assay [9]; with Aromatase (Homo sapiens)).
